Laboratory results reported in PubChem BioAssay (NCI).
About 83,000 compounds went through this panel and 20% of them were active in at least one assay; those are over-represented in the sample as a whole.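 Cells were grown in 96-well plates and exposed to the test compound at a single concentration for 48 hours; results are reported as percent growth, with values below 10 considered active.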 A number with no mark means an inactive call. Active and inactive are the calls of the source.

What was measured:
Test in all cases: NCI-60 one-dose screen, 48 h (100 = growth as untreated, 0 = no growth, -100 = all killed)
Details in all cases: 10 µM unless noted
K-562 leukemia = tested on: K-562 leukemia
MALME-3M melanoma = tested on: MALME-3M melanoma
MDA-MB-231 breast = tested on: MDA-MB-231 breast
RXF 393 renal = tested on: RXF 393 renal
SF-268 CNS = tested on: SF-268 CNS
SF-295 CNS = tested on: SF-295 CNS
SF-539 CNS = tested on: SF-539 CNS
UACC-257 melanoma = tested on: UACC-257 melanoma
M14 melanoma = tested on: M14 melanoma
HCT-15 colon = tested on: HCT-15 colon
HT29 colon = tested on: HT29 colon
SNB-75 CNS = tested on: SNB-75 CNS
SNB-19 CNS = tested on: SNB-19 CNS
U251 CNS = tested on: U251 CNS
PC-3 prostate = tested on: PC-3 prostate
SK-MEL-5 melanoma = tested on: SK-MEL-5 melanoma
UACC-62 melanoma = tested on: UACC-62 melanoma
LOX IMVI melanoma = tested on: LOX IMVI melanoma
SK-MEL-28 melanoma = tested on: SK-MEL-28 melanoma
SK-MEL-2 melanoma = tested on: SK-MEL-2 melanoma

Cc1ccc(/C=C/c2nn3c(-c4ccco4)nnc3s2)cc1C
growth (K-562 leukemia): 97.7%
growth (MALME-3M melanoma): 104%
growth (MDA-MB-231 breast): 94.8%
growth (RXF 393 renal): 112%
growth (SF-268 CNS): 108%
growth (SF-295 CNS): 97%
growth (SF-539 CNS): 99%
growth (UACC-257 melanoma): 99.2%
growth (M14 melanoma): 108%
growth (HCT-15 colon): 96%
growth (HT29 colon): 109%
growth (SNB-75 CNS): 96.5%
growth (SNB-19 CNS): 94.9%
growth (U251 CNS): 95.7%
growth (PC-3 prostate): 89.9%
growth (SK-MEL-5 melanoma): 103%
growth (UACC-62 melanoma): 94.8%
growth (LOX IMVI melanoma): 89.3%
growth (SK-MEL-28 melanoma): 104%

OC1CCc2c(-c3ccc4ncnc(N5CCc6cc(F)c(Cl)cc65)c4c3)cncc21 (configuration not stated)
growth (K-562 leukemia): 60.9%
growth (MALME-3M melanoma): 64.5%
growth (MDA-MB-231 breast): 40.2%
growth (RXF 393 renal): 8.06% (active)
growth (SF-268 CNS): 43.3%
growth (SF-295 CNS): 54%
growth (SF-539 CNS): 53.7%
growth (UACC-257 melanoma): 89.4%
growth (M14 melanoma): 74.4%
growth (HCT-15 colon): 41.1%
growth (HT29 colon): 65.6%
growth (SNB-75 CNS): 31.7%
growth (SNB-19 CNS): 57.2%
growth (U251 CNS): 69.6%
growth (PC-3 prostate): 41.3%
growth (SK-MEL-5 melanoma): 54%
growth (UACC-62 melanoma): 43.5%
growth (LOX IMVI melanoma): 54%
growth (SK-MEL-28 melanoma): 73.6%
growth (SK-MEL-2 melanoma): 46.7%

COc1ccc(/C=C/C(=O)c2ccc(NC(=O)CSc3nnc(-c4ccc5nc(-c6ccc(Cl)cc6)[nH]c5c4)o3)cc2)cc1
growth (K-562 leukemia): 87.3%
growth (MALME-3M melanoma): 93.5%
growth (MDA-MB-231 breast): 98.4%
growth (RXF 393 renal): 107%
growth (SF-268 CNS): 114%
growth (SF-295 CNS): 100%
growth (SF-539 CNS): 94.3%
growth (UACC-257 melanoma): 110%
growth (M14 melanoma): 106%
growth (HCT-15 colon): 94.9%
growth (HT29 colon): 106%
growth (SNB-75 CNS): 98.5%
growth (SNB-19 CNS): 106%
growth (U251 CNS): 96%
growth (PC-3 prostate): 82.5%
growth (SK-MEL-5 melanoma): 89.7%
growth (UACC-62 melanoma): 83.8%
growth (LOX IMVI melanoma): 6.79% (active)
growth (SK-MEL-28 melanoma): 113%
growth (SK-MEL-2 melanoma): 111%

CN(C)c1ccc(-c2c(NC(C)(C)C)nc3c(OCCc4ccccc4)cccn23)cc1
growth (K-562 leukemia): 3.1% (active)
growth (MALME-3M melanoma): 12.9%
growth (MDA-MB-231 breast): 25.5%
growth (RXF 393 renal): -25.8% (active)
growth (SF-268 CNS): 56.6%
growth (SF-295 CNS): -12.7% (active)
growth (SF-539 CNS): 17.8%
growth (UACC-257 melanoma): 3.18% (active)
growth (M14 melanoma): 29.7%
growth (HCT-15 colon): 0.0072% (active)
growth (HT29 colon): 10.2%
growth (SNB-75 CNS): 48.4%
growth (SNB-19 CNS): 19.3%
growth (U251 CNS): 13.6%
growth (PC-3 prostate): 0.316% (active)
growth (SK-MEL-5 melanoma): -69.4% (active)
growth (UACC-62 melanoma): 35.1%
growth (LOX IMVI melanoma): 11.5%
growth (SK-MEL-28 melanoma): 35.1%
growth (SK-MEL-2 melanoma): 25.3%

COc1ccc(/C=N/Nc2ccnc3cc(Cl)ccc23)cc1Cl
growth (K-562 leukemia): -52.8% (active)
growth (MALME-3M melanoma): -78.5% (active)
growth (MDA-MB-231 breast): -71.3% (active)
growth (RXF 393 renal): -58% (active)
growth (SF-268 CNS): -64.7% (active)
growth (SF-295 CNS): -53.1% (active)
growth (SF-539 CNS): -90.4% (active)
growth (UACC-257 melanoma): -84.4% (active)
growth (M14 melanoma): -84.5% (active)
growth (HCT-15 colon): -20.4% (active)
growth (HT29 colon): -55.3% (active)
growth (SNB-75 CNS): -88.5% (active)
growth (SNB-19 CNS): -79.2% (active)
growth (U251 CNS): -90.7% (active)
growth (PC-3 prostate): -24.9% (active)
growth (SK-MEL-5 melanoma): -93.5% (active)
growth (UACC-62 melanoma): -86.4% (active)
growth (LOX IMVI melanoma): -35.5% (active)
growth (SK-MEL-28 melanoma): -92.4% (active)

CS(=O)(=O)c1ccc(-c2nc3ccccn3c2C=Nc2ccc(Cl)cc2)cc1
growth (K-562 leukemia): 23.6%
growth (MALME-3M melanoma): 93.6%
growth (MDA-MB-231 breast): 85.5%
growth (RXF 393 renal): 105%
growth (SF-268 CNS): 75.4%
growth (SF-295 CNS): 87.9%
growth (SF-539 CNS): 84.1%
growth (UACC-257 melanoma): 88.4%
growth (M14 melanoma): 43.8%
growth (HCT-15 colon): 34.3%
growth (HT29 colon): 75.7%
growth (SNB-75 CNS): 77.9%
growth (SNB-19 CNS): 89.1%
growth (U251 CNS): 91.9%
growth (PC-3 prostate): 57.8%
growth (SK-MEL-5 melanoma): 68.6%
growth (UACC-62 melanoma): 24.5%
growth (LOX IMVI melanoma): -59.2% (active)
growth (SK-MEL-28 melanoma): 74.3%
growth (SK-MEL-2 melanoma): 107%

c1ccc2c(NCCCn3ccnc3)c3oc4ccccc4c3nc2c1
growth (K-562 leukemia): 5.89% (active)
growth (MALME-3M melanoma): 1.01% (active)
growth (MDA-MB-231 breast): -10% (active)
growth (RXF 393 renal): -33.3% (active)
growth (SF-268 CNS): 10.7%
growth (SF-295 CNS): 5.7% (active)
growth (SF-539 CNS): 4.46% (active)
growth (UACC-257 melanoma): 16.4%
growth (M14 melanoma): 2.76% (active)
growth (HCT-15 colon): -6.93% (active)
growth (HT29 colon): -24% (active)
growth (SNB-75 CNS): 17.8%
growth (SNB-19 CNS): 11.9%
growth (U251 CNS): 17.9%
growth (PC-3 prostate): 5.76% (active)
growth (SK-MEL-5 melanoma): 9.52% (active)
growth (UACC-62 melanoma): -14.9% (active)
growth (LOX IMVI melanoma): -61.6% (active)
growth (SK-MEL-28 melanoma): 9.69% (active)

CCOC(=O)c1csc(NC(=O)CSc2nc3sc4c(c3c(=O)n2-c2ccc(Cl)cc2)CCCC4)n1
growth (K-562 leukemia): 93.4%
growth (MALME-3M melanoma): 104%
growth (MDA-MB-231 breast): 94.6%
growth (RXF 393 renal): 100%
growth (SF-268 CNS): 89%
growth (SF-295 CNS): 91.9%
growth (SF-539 CNS): 104%
growth (UACC-257 melanoma): 100%
growth (M14 melanoma): 93.1%
growth (HCT-15 colon): 97.7%
growth (HT29 colon): 122%
growth (SNB-75 CNS): 86.2%
growth (SNB-19 CNS): 96%
growth (U251 CNS): 98.4%
growth (PC-3 prostate): 92.4%
growth (SK-MEL-5 melanoma): 78%
growth (UACC-62 melanoma): 85%
growth (LOX IMVI melanoma): 56.5%
growth (SK-MEL-28 melanoma): 105%
growth (SK-MEL-2 melanoma): 105%
